The values below come from PubChem BioAssay.

A short description of assay [1]: resazurin metabolic signal in HepG2 cells – cell-based, resazurin fluorescence, 24 h, PK04 Diversity Set, profiling panel (AID 1172). Note: test concentration not given here. To be noted: HepG2 viability, higher = more signal.
Assay [2] can be described thus: budding yeast growth changes without added modifier – OD600, strain BY4716, 24 h, basal condition, primary screen (AID 1173). To be noted: S. cerevisiae BY4716 growth, OD600, 24 h; higher = more signal, called active from +8 up or from −8 down.
A short description of assay [3]: viability profiling in MM1S myeloma cells – cell-based, resazurin fluorescence, basal, 24 h, PK04 Diversity Set, profiling panel (AID 1174).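 Note: MM1S multiple myeloma cell line; test concentration not given here.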 The note with it: higher = more signal, called active from +8 up or from −8 down.
For assay [4], the target named is Dihydroorotate dehydrogenase (quinone), mitochondrial (Plasmodium falciparum (isolate 3D7)) (UniProt Q08210). Nature of the assay: inhibition of P. falciparum DHODH – biochemical, C-terminal His tag, absorbance 600 nm, primary screen (AID 1175).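 Note: recombinant parasite enzyme with a five histidine tag at its C terminus; test concentration not given here.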 The note with it: PfDHODH enzyme, DCIP absorbance 600 nm; higher = more signal, called active from +8 up or from −8 down.

Assay [5] can be described thus: inhibition of PAO1 biofilm formation – strain PAO1, LB-PBS medium, absorbance 600 nm, primary screen (AID 1176). Note: test concentration not given here. The note with it: P. aeruginosa PAO1 growth/biofilm, A600, 12 h; higher = more signal.
Assay [6] in a line: growth modulation of vineyard yeast isolate – strain RM11-1a, OD600, basal, 24 h, primary screen (AID 1177).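 Note: cultures grown under basal conditions with no added stressor; test concentration not given here.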 The note with it: S. cerevisiae RM11-1a growth, OD600, 24 h; higher = more signal, called active from +8 up or from −8 down.
Assay [7] in a line: growth of efflux-deficient E. coli DRC39 – strain DRC39, OD650, 24 h, E. coli filamentation inducers, primary screen (AID 1178).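 Note: growth measured as culture turbidity by optical density at 650 nm; test concentration not given here.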 The note with it: E. coli DRC39 acrAB, higher = more signal, called active from +8 up or from −8 down.
Assay [8] in a line: growth of efflux-deficient E. coli DRC39 – strain DRC39, OD650, 48 h, E. coli filamentation inducers, primary screen (AID 1179).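 Note: screen aims at cell division blockers that make cells filament.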 The note with it: E. coli DRC39 delta-acrAB growth, higher = more signal, called active from +8 up or from −8 down.
The nature of assay [9]: viability profiling in RPMI8226 myeloma cells – cell-based, resazurin fluorescence, basal, 24 h, PK04 Diversity Set, profiling panel (AID 1180).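 Note: RPMI8826 multiple myeloma cell line at 5000 cells per well; test concentration not given here.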 The note with it: higher = more signal. A general note: Resazurin is reduced to fluorescent resorufin, in cell work by metabolically active cells.
Assay [10] has as its target E3 ubiquitin-protein ligase XIAP (Homo sapiens) (UniProt P98170). In words: small molecules binding XIAP protein – biophysical, small-molecule microarray, fluorescence 635 nm, primary screen (AID 1181).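 Note: score merges 667 nm emission and signal to noise over triplicate slides.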 To be noted: higher = more signal.

Calls of active or inactive are those of the source. Unless noted, the rule behind the calls is not given here.

E3 ubiquitin-protein ligase XIAP (Homo sapiens), sequence (P98170 whole entry, looked up): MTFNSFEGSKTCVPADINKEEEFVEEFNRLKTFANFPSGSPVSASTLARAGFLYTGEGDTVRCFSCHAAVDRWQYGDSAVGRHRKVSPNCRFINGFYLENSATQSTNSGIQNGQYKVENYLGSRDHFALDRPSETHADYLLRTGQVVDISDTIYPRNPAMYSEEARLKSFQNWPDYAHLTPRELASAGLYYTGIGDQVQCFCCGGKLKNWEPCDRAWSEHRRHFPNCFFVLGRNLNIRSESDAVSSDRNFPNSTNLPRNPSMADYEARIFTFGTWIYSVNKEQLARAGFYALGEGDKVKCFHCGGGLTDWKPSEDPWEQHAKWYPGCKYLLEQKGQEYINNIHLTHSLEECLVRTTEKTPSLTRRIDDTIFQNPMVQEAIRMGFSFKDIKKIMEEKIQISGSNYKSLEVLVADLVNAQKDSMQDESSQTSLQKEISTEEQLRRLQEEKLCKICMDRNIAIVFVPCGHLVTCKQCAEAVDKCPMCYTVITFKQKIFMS
Dihydroorotate dehydrogenase (quinone), mitochondrial (Plasmodium falciparum (isolate 3D7)), sequence (Q08210 whole entry, looked up): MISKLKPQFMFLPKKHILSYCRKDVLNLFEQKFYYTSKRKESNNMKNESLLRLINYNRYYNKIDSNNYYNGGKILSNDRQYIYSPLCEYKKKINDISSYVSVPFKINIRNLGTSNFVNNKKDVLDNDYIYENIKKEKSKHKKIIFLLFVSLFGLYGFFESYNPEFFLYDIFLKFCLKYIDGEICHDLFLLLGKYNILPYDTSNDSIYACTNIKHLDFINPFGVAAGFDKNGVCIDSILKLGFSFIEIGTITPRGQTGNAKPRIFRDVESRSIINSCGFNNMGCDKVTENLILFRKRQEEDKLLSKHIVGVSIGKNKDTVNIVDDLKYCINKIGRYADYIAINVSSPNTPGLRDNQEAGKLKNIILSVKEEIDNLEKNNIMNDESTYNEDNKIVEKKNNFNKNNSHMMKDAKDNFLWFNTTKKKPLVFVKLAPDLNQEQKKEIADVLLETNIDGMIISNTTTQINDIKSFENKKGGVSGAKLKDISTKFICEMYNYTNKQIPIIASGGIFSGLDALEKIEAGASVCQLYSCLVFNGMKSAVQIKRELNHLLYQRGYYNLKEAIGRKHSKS

As for `CCCC[C@@H](O)C1=C(COC)Cn2c(=O)n(-c3ccccc3)c(=O)n2[C@H]1CO`, the z-score in assay [1] was -0.603; in assay [2], -1.86 (inactive); in assay [3], -0.0278 (inactive); in assay [5], -0.131 (inactive); in assay [6], -2.03 (inactive); in [7] it was 1.15 (inactive). The values for the z-score in assay [8] and in assay [9] were 1.06 (inactive) and -0.0456, respectively. Moreover, the composite z-score in assay [4] was -1.45 (inactive); in [10], -0.189.

For the compound `COCCOC(=O)N1C(=O)[C@@]2(c3cc(C#CCC(C(=O)OC)C(=O)OC)ccc31)[C@H](C(=O)N1CCCCCCC1)[C@H]1C(=O)O[C@H](c3ccccc3)[C@H](c3ccccc3)N1[C@@H]2c1ccccc1OCCO`, the z-score was 0.194 in assay [1]; 0.63 (inactive) in assay [2]; 0.683 (inactive) in assay [3]; 1.45 (inactive) in assay [5]; 1.62 (inactive) in [6]; -0.82 (inactive) in assay [7]. The z-score was -1.29 (inactive) in assay [8] and 0.0277 in [9]. Also, the composite z-score in assay [4] is 0.256 (inactive); in assay [10], 0.212.

In the case of `CCCCC(O)C1C=CC2C(=O)NC(=O)C2N1Nc1ccc(Cl)cc1Cl` (stereo not given), the z-score in assay [1] was -2.57; in assay [2], -16.6 (active); in assay [3], -2.26 (inactive); in assay [5], 0.546 (inactive); in assay [6], -5.12 (inactive); in [7] it was -0.818 (inactive). In addition, the z-score in [8] was -1.31 (inactive); in assay [9] it was -2.01. Further, the values for the composite z-score in assay [4] and in assay [10] were -0.2 (inactive) and -0.272, respectively.

With `CC(C)[Si](C#CCCCC#N)(O[C@H](c1ccccc1)c1cn([C@H](C)c2ccccc2)nn1)C(C)C`, the z-score is 0.592 in assay [1]; -1.06 (inactive) in assay [2]; 0.181 (inactive) in [3]; 0.559 (inactive) in [5]; -0.802 (inactive) in assay [6]; -0.708 (inactive) in [7]. For the same compound, the values for the z-score in [8] and in [9] were -0.482 (inactive) and 0.409, respectively. For the same compound, the composite z-score in [4] was 0.31 (inactive); in assay [10], 0.172.

Consider `COCCOC(=O)N1C(=O)[C@@]2(c3cc(C#CC4(O)CCCCCC4)ccc31)[C@H](c1ccc(OCCO)cc1)N1[C@H](c3ccccc3)[C@H](c3ccccc3)OC(=O)[C@H]1[C@@H]2C(N)=O`, for which the z-score in assay [1] was -0.776; in assay [2] it was 0.581 (inactive); in assay [3], -3.25 (inactive); in [5], 1.84 (inactive); in assay [6], 1.89 (inactive); in [7] it was -0.236 (inactive). Besides, the z-score in assay [8] is -0.635 (inactive); in assay [9] it was -3.62. Further, the composite z-score in assay [4] is -0.259 (inactive); in assay [10] it was -0.142.

Take `O=C1O[C@H](c2ccccc2)[C@H](c2ccccc2)N2[C@H]1[C@@H](C(=O)N1CCN(c3ncccn3)CC1)[C@]1(C(=O)Nc3ccccc31)[C@H]2c1ccc(O)cc1`: the z-score was -0.291 in assay [1]; 0.688 (inactive) in [2]; -0.73 (inactive) in assay [3]; 0.641 (inactive) in assay [5]; 2.29 (inactive) in [6]; 0.179 (inactive) in assay [7]. The z-score in assay [8] is 0.481 (inactive); in [9] it was -1.2. The figures for the composite z-score in [4] and in [10] were 0.447 (inactive) and -0.13, respectively.

`CCCCNC(=O)c1ccc(C#C[Si](C)(C)C)c(OC(C)=O)c1`: the z-score in assay [1] was -0.0319; in assay [2], -1.09 (inactive); in assay [3] it was -0.757 (inactive); in [5], -1.44 (inactive); in [6], 0.846 (inactive); in assay [7], 1.17 (inactive). Also, the z-score in assay [8] is -0.925 (inactive); in assay [9], 0.0873. The results for the composite z-score in assay [4] and in assay [10] were -1.4 (inactive) and -0.326, respectively.

Consider `CN(C)C(=O)[C@]1(Cc2ccccc2CN=[N+]=[N-])N=C(c2ccc(OCCCO)cc2)O[C@@H]1c1ccccc1N=[N+]=[N-]`, for which the z-score is 0.142 in assay [1]; -0.0107 (inactive) in assay [2]; -1.54 (inactive) in assay [3]; 0.0533 (inactive) in [5]; 1.37 (inactive) in assay [6]; 0.377 (inactive) in assay [7]. Also, the z-score in assay [8] was 0.529 (inactive); in [9] it was -1.63. For the same compound, the composite z-score in assay [4] was -0.607 (inactive); in [10], 0.181.

Turning to `O=C1O[C@@H](c2ccccc2)[C@@H](c2ccccc2)N2[C@@H](c3ccc(O)cc3)[C@]3(C(=O)Nc4ccc(C#CC5=CCCCC5)cc43)[C@@H](C(=O)N3CCCCCCC3)[C@H]12`, the z-score in assay [1] is -0.109; in assay [2], -1.2 (inactive); in [3], 0.158 (inactive); in assay [5] it was 1.22 (inactive); in assay [6], -0.976 (inactive); in [7] it was 0.326 (inactive). The figures for the z-score in [8] and in [9] were -0.199 (inactive) and 0.177, respectively. In addition, the composite z-score in [4] is -1.81 (inactive); in assay [10] it was 0.691.

For `COCCOC(=O)N1C(=O)[C@@]2(c3ccccc31)[C@H](C(N)=O)[C@H]1C(=O)O[C@H](c3ccccc3)[C@H](c3ccccc3)N1[C@@H]2c1ccc(OCCO)cc1`, the z-score is 1.35 in [1]; 1.75 (inactive) in assay [2]; 0.671 (inactive) in assay [3]; -0.108 (inactive) in [5]; 1.96 (inactive) in assay [6]; 0.755 (inactive) in assay [7]. For the same compound, the z-score is 0.094 (inactive) in [8] and 0.7 in [9]. For the same compound, the composite z-score in assay [4] is -0.525 (inactive); in [10], 0.109.

Take `CC(C)C(=C=CC[C@@H](O)c1cccc(OCCO)c1)CCO`: the z-score is 0.545 in assay [1]; -1.15 (inactive) in assay [2]; 0.265 (inactive) in assay [3]; 0.2 (inactive) in [5]; 0.0632 (inactive) in [6]; 0.546 (inactive) in assay [7]. Also, the values for the z-score in assay [8] and in assay [9] were 0.423 (inactive) and 0.336, respectively. In addition, the composite z-score in [4] was -1.1 (inactive); in assay [10] it was -0.127.

Turning to `COCCOC(=O)N1C(=O)[C@@]2(c3cc(C#CC4=CCCCC4)ccc31)[C@H](C(=O)N1CCN(c3ncccn3)CC1)[C@H]1C(=O)O[C@H](c3ccccc3)[C@H](c3ccccc3)N1[C@@H]2c1ccccc1OCCO`, the z-score in [1] was 1.32; in assay [2], 1.23 (inactive); in [3] it was 1.02 (inactive); in assay [5] it was 4.43 (inactive); in [6], 1.64 (inactive); in assay [7], -0.368 (inactive). Besides, the z-score in assay [8] is -0.514 (inactive); in [9], 0.318. Besides, the composite z-score in assay [4] is 0.598 (inactive); in assay [10], -0.312.

Take `COc1cc2c(cc1O)C(c1ccc(CN3CCCC3)cc1)N(Cc1cccc(OC(F)(F)F)c1)CC2` (stereo not given): the z-score in assay [1] is -2.98; in assay [2], -16.5 (active); in [3], -9.24 (active); in assay [5] it was -0.103 (inactive); in assay [6], -1.66 (inactive); in assay [7] it was -4.72 (inactive). In addition, the results for the z-score in [8] and in assay [9] were -3.03 (inactive) and -6.78, respectively. Besides, the composite z-score was 0.364 (inactive) in assay [4] and 0.0673 in [10].
